Several values for one entry are separate records, joined by “and”; a condition that tells them apart may be missing. Equal entries are not always repeated. Activity calls are given as the source filed them. The rule behind the calls is not given here.
Biological target: Serine/threonine-protein kinase PLK1 (Homo sapiens) (UniProt P53350)
Test: Plk1 polo box domain binding inhibitors, SAR follow-up, biochemical, fluorescence polarization, purchased analogs (AID 1053)
Conditions: Plk1 PBD fluorescence polarization peptide binding; at 20 µM; hits give high values

Serine/threonine-protein kinase PLK1 (Homo sapiens), sequence (P53350 whole entry, looked up, the tested form may be a part): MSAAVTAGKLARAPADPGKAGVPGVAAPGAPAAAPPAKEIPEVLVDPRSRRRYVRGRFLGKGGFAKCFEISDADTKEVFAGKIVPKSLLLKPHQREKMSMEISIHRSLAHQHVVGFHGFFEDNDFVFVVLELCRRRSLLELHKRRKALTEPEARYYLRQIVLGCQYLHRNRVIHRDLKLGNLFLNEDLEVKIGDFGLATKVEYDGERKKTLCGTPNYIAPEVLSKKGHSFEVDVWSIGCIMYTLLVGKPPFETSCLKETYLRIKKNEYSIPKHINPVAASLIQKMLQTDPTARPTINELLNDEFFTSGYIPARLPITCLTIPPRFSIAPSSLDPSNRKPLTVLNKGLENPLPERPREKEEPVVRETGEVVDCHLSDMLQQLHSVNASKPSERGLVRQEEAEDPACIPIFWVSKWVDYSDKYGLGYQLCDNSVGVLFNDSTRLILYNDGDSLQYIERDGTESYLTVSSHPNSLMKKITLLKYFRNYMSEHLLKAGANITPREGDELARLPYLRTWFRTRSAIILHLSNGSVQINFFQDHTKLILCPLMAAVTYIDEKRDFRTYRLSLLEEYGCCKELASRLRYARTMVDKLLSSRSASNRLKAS

Structure (SMILES) | inhibition
CCn1nc(-c2ccc(C)cc2)nc2c(=O)n(C)c(=O)nc1-2 | 16.7% (inactive)
CCCCCCC(=O)N(CN1C(=O)c2ccccc2C1=O)c1ccccc1OC | -57.6% (inactive)
CCOC(=O)c1ccc(NC(=O)c2c(C)cc(=O)oc2C)cc1 | -118% (inactive)
CC(=O)N(CN1C(=O)c2ccc([N+](=O)[O-])cc2C1=O)c1ccc(Oc2ccccc2)cc1 | -28.5% (inactive)
CCc1ccc(-c2nc3c(=O)n(C)c(=O)nc-3n(CC)n2)cc1 | 5.6% (inactive) and 4.47% (inactive)
CCOC(=O)c1ccc(NC(=O)c2cc3ccccc3oc2=O)cc1 | -10.3% (inactive)
Cn1c(=O)[nH]c2nnc(-c3ccc4c(c3)OCO4)nc2c1=O | -38.9% (inactive) and 28% (inactive)
CCOC(=O)c1ccc(NC(=O)C2CC(=O)N=C(N)S2)cc1 (stereo not given) | -67.2% (inactive)
CC(=O)N(CN1C(=O)c2ccccc2C1=O)c1ccc(Oc2ccccc2)cc1 | -50% (inactive)
CCOC(=O)c1ccc(NC(=O)c2ccc3nc(N)sc3c2)cc1 | -36.9% (inactive)
CC(=O)N(/C=C1\Sc2ccccc2C1=O)c1cccc(C)c1 | -111% (inactive)
CC(=O)N(CN1C(=O)c2cc(Cl)c(Cl)cc2C1=O)c1ccc(C)c(Cl)c1 | -45.5% (inactive)
COc1cc(C=C2C(=O)NC(=O)NC2=O)ccc1OCc1c(C)no[n+]1[O-] | -67.5% (inactive)
CN(C)c1ccc(-c2nnc3c(n2)c(=O)n(C)c(=O)n3C)cc1 | -22% (inactive)
CCn1nc(-c2cccc(Cl)c2)nc2c(=O)n(C)c(=O)nc1-2 | -5.43% (inactive) and -17.8% (inactive)

From PubChem BioAssay AID1053 (University of Pittsburgh Molecular Library Screening Center, 2008)
